The results in this text go back to PMC11006913.

Common to all, as to experiment: PBM; 200 nM protein, PBS
What all share (conditions): dsDNA, one strand shown

The target in experiment [1] is HOXB9 (Homo sapiens, UniProt P17482 171-250, T197M).
In experiment [2] the target is HOXB9 (Homo sapiens, UniProt P17482 171-250).
Experiment [3] has as its target ALX3 (Homo sapiens, UniProt O95076 139-225, N203Q).
Experiment [4] addresses ALX3 (Homo sapiens, UniProt O95076 139-225).
Experiment [5] concerns the target ALX3 (Homo sapiens, UniProt O95076 139-225, L168Q).
In experiment [6] the target is HOXB9 (Homo sapiens, UniProt P17482 171-250, R186Q).
HOXB9 (Homo sapiens, UniProt P17482 171-250, R186Q), sequence (P17482 171-250 R186Q): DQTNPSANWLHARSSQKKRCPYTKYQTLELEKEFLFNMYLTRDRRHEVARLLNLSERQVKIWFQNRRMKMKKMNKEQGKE
The target in experiment [7] is ALX3 (Homo sapiens, UniProt O95076 139-225, L168V).
ALX3 (Homo sapiens, UniProt O95076 139-225, L168V), sequence (O95076 139-225 L168V): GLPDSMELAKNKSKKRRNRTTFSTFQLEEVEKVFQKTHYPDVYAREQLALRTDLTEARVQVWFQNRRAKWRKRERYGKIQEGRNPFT
In experiment [8] the target is ALX3 (Homo sapiens, UniProt O95076 139-225, N203S).
ALX3 (Homo sapiens, UniProt O95076 139-225, N203S), sequence (O95076 139-225 N203S): as the sequence (O95076 139-225 L168V) above, with V30L, N65S counted along it
For experiment [9], the target named is HOXC10 (Homo sapiens, UniProt Q9NYD6 254-340).
HOXC10 (Homo sapiens, UniProt Q9NYD6 254-340), sequence (Q9NYD6 254-340): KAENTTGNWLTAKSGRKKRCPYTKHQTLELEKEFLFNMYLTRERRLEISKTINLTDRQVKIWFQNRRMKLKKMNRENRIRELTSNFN
Experiment [10] has as its target HOXD13 (Homo sapiens, UniProt P35453 263-343, T313R).
Experiment [11] deals with HOXD13 (Homo sapiens, UniProt P35453 263-343).
HOXD13 (Homo sapiens, UniProt P35453 263-343), sequence (P35453 263-343): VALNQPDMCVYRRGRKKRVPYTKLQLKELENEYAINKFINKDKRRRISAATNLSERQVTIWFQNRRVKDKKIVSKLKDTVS
Experiment [12] concerns the target HOXC10 (Homo sapiens, UniProt Q9NYD6 254-340, K271E).
The target in experiment [13] is HOXD13 (Homo sapiens, UniProt P35453 263-343, T313A).
HOXD13 (Homo sapiens, UniProt P35453 263-343, T313A), sequence (P35453 263-343 T313A): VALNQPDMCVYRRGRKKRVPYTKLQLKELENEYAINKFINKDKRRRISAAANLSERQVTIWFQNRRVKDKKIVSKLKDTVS
Experiment [14] has as its target HOXC9 (Homo sapiens, UniProt P31274 178-260, K195R).
Experiment [15] concerns the target HOXC9 (Homo sapiens, UniProt P31274 178-260).
Experiment [16] has as its target HOXC9 (Homo sapiens, UniProt P31274 178-260, R193K).
The target in experiment [17] is HOXC9 (Homo sapiens, UniProt P31274 178-260, R222W).
HOXC9 (Homo sapiens, UniProt P31274 178-260, R222W), sequence (P31274 178-260 R222W): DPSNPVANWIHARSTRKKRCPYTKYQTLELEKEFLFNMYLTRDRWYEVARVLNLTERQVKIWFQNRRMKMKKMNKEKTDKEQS
In experiment [18] the target is T1, PAX4 (Homo sapiens, UniProt O43316 9-242, F177Y).
T1 sequence: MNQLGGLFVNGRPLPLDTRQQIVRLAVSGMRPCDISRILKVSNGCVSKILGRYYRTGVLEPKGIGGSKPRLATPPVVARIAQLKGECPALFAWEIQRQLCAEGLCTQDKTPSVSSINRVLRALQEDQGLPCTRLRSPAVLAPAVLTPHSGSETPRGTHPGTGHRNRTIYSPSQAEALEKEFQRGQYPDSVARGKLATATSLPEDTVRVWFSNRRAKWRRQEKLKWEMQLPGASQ

For experiment [19], the target named is T2, PAX4 (Homo sapiens, UniProt O43316 9-242, R200K).
T2 sequence: T1 sequence with Y169F, R192K

The target of experiment [20] is T3, PAX4 (Homo sapiens, UniProt O43316 9-242, F177V).
T3 sequence: T1 sequence with Y169V

Positions count from the first letter of the chain named.

ALX3 (Homo sapiens, UniProt O95076 139-225, N203Q), sequence (O95076 139-225 N203Q): as the sequence (O95076 139-225 L168V) above, with V30L, N65Q counted along it
HOXD13 (Homo sapiens, UniProt P35453 263-343, T313R), sequence (P35453 263-343 T313R): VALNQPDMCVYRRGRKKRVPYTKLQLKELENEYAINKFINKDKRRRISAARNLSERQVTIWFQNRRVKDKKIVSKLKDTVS
HOXC9 (Homo sapiens, UniProt P31274 178-260, K195R), sequence (P31274 178-260 K195R): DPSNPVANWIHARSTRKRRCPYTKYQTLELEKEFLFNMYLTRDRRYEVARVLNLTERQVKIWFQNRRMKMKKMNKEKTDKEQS
HOXC10 (Homo sapiens, UniProt Q9NYD6 254-340, K271E), sequence (Q9NYD6 254-340 K271E): as the sequence (Q9NYD6 254-340) above, with K18E counted along it
HOXB9 (Homo sapiens, UniProt P17482 171-250, T197M), sequence (P17482 171-250 T197M): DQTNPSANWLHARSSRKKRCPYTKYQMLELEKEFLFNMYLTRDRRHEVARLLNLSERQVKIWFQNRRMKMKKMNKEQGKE
HOXC9 (Homo sapiens, UniProt P31274 178-260, R193K), sequence (P31274 178-260 R193K): as the sequence (P31274 178-260 R222W) above, with R16K, W45R counted along it
HOXB9 (Homo sapiens, UniProt P17482 171-250), sequence (P17482 171-250): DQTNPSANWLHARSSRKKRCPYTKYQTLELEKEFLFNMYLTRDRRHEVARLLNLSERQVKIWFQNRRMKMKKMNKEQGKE
HOXC9 (Homo sapiens, UniProt P31274 178-260), sequence (P31274 178-260): as the sequence (P31274 178-260 R222W) above, with W45R counted along it
ALX3 (Homo sapiens, UniProt O95076 139-225, L168Q), sequence (O95076 139-225 L168Q): as the sequence (O95076 139-225 L168V) above, with V30Q counted along it
ALX3 (Homo sapiens, UniProt O95076 139-225), sequence (O95076 139-225): as the sequence (O95076 139-225 L168V) above, with V30L counted along it

Consider GGAGCTCC, for which the binding signal with HOXB9 [1] is 8.62 upbm affinity estimate (log intensity, higher = more binding, comparable within an allelic series); in the experiment with HOXB9 [2] it was 8.6 upbm affinity estimate (log intensity, higher = more binding, comparable within an allelic series); with ALX3 [3] it was 7.68 upbm affinity estimate (log intensity, higher = more binding, comparable within an allelic series); with ALX3 [4] it was 7.41 upbm affinity estimate (log intensity, higher = more binding, comparable within an allelic series); with ALX3 [5], 7.7 upbm affinity estimate (log intensity, higher = more binding, comparable within an allelic series); with HOXB9 [6], 8.62 upbm affinity estimate (log intensity, higher = more binding, comparable within an allelic series). Further, the binding signal with ALX3 [7] was 7.63 upbm affinity estimate (log intensity, higher = more binding, comparable within an allelic series); with ALX3 [8], 7.63 upbm affinity estimate (log intensity, higher = more binding, comparable within an allelic series).
With GGCCCCCC, the binding signal is 8.33 upbm affinity estimate (log intensity, higher = more binding, comparable within an allelic series) with HOXB9 [1]; 8.39 upbm affinity estimate (log intensity, higher = more binding, comparable within an allelic series) in the experiment with HOXB9 [2]; 8.36 upbm affinity estimate (log intensity, higher = more binding, comparable within an allelic series) in the experiment with HOXB9 [6].
Regarding CCTACAGG, the binding signal was 8.54 upbm affinity estimate (log intensity, higher = more binding, comparable within an allelic series) with HOXB9 [1]; 8.25 upbm affinity estimate (log intensity, higher = more binding, comparable within an allelic series) in the experiment with HOXB9 [2]; 8.25 upbm affinity estimate (log intensity, higher = more binding, comparable within an allelic series) with HOXB9 [6].
Consider CGCCGCCG, for which the binding signal was 10 upbm affinity estimate (log intensity, higher = more binding, comparable within an allelic series) in the experiment with HOXC10 [9]; 9.36 upbm affinity estimate (log intensity, higher = more binding, comparable within an allelic series) with HOXD13 [10]; 9.39 upbm affinity estimate (log intensity, higher = more binding, comparable within an allelic series) with HOXD13 [11]; 10 upbm affinity estimate (log intensity, higher = more binding, comparable within an allelic series) with HOXC10 [12]; 9.5 upbm affinity estimate (log intensity, higher = more binding, comparable within an allelic series) with HOXD13 [13].
On to CGGGCTAG, for which the binding signal with HOXC9 [14] was 9.53 upbm affinity estimate (log intensity, higher = more binding, comparable within an allelic series); in the experiment with HOXC9 [15] it was 9.6 upbm affinity estimate (log intensity, higher = more binding, comparable within an allelic series); in the experiment with HOXD13 [10], 9.56 upbm affinity estimate (log intensity, higher = more binding, comparable within an allelic series); with HOXC9 [16], 9.51 upbm affinity estimate (log intensity, higher = more binding, comparable within an allelic series); with HOXD13 [11] it was 9.47 upbm affinity estimate (log intensity, higher = more binding, comparable within an allelic series); with HOXD13 [13] it was 9.73 upbm affinity estimate (log intensity, higher = more binding, comparable within an allelic series). Also, the binding signal in the experiment with HOXC9 [17] is 9.67 upbm affinity estimate (log intensity, higher = more binding, comparable within an allelic series).
As to GCCGCTCC, the binding signal was 9.38 upbm affinity estimate (log intensity, higher = more binding, comparable within an allelic series) with HOXD13 [10]; 9.56 upbm affinity estimate (log intensity, higher = more binding, comparable within an allelic series) with HOXD13 [11]; 9.61 upbm affinity estimate (log intensity, higher = more binding, comparable within an allelic series) with HOXD13 [13].
Regarding ATCGATTA, the binding signal with PAX4 [18] was 11 upbm affinity estimate (log intensity, higher = more binding, comparable within an allelic series).
For ATTATTAA, the binding signal with HOXB9 [1] is 10 upbm affinity estimate (log intensity, higher = more binding, comparable within an allelic series); in the experiment with ALX3 [3], 8.56 upbm affinity estimate (log intensity, higher = more binding, comparable within an allelic series).
Take TCCATTAA: the binding signal in the experiment with HOXB9 [1] is 9.97 upbm affinity estimate (log intensity, higher = more binding, comparable within an allelic series); in the experiment with HOXB9 [6], 11.5 upbm affinity estimate (log intensity, higher = more binding, comparable within an allelic series).
With GTTAATGA, the binding signal in the experiment with HOXC10 [12] is 11.9 upbm affinity estimate (log intensity, higher = more binding, comparable within an allelic series).
As for TATTAATA, the binding signal was 10.1 upbm affinity estimate (log intensity, higher = more binding, comparable within an allelic series) with HOXB9 [1]; 12.6 upbm affinity estimate (log intensity, higher = more binding, comparable within an allelic series) with HOXC9 [14]; 11.7 upbm affinity estimate (log intensity, higher = more binding, comparable within an allelic series) with PAX4 [19]; 8.75 upbm affinity estimate (log intensity, higher = more binding, comparable within an allelic series) in the experiment with ALX3 [3]; 10.9 upbm affinity estimate (log intensity, higher = more binding, comparable within an allelic series) with HOXD13 [10]; 12.5 upbm affinity estimate (log intensity, higher = more binding, comparable within an allelic series) with HOXC9 [16]. The binding signal is 11.9 upbm affinity estimate (log intensity, higher = more binding, comparable within an allelic series) with HOXD13 [11]; 11.1 upbm affinity estimate (log intensity, higher = more binding, comparable within an allelic series) in the experiment with PAX4 [18]; 12 upbm affinity estimate (log intensity, higher = more binding, comparable within an allelic series) with HOXD13 [13]; 11.1 upbm affinity estimate (log intensity, higher = more binding, comparable within an allelic series) with HOXC9 [17]; 9.77 upbm affinity estimate (log intensity, higher = more binding, comparable within an allelic series) with ALX3 [7]; 8.79 upbm affinity estimate (log intensity, higher = more binding, comparable within an allelic series) with ALX3 [8].
On to CCCATTAA, for which the binding signal in the experiment with HOXB9 [1] is 10.1 upbm affinity estimate (log intensity, higher = more binding, comparable within an allelic series); with HOXC9 [14] it was 12.9 upbm affinity estimate (log intensity, higher = more binding, comparable within an allelic series); with HOXC10 [9] it was 12.2 upbm affinity estimate (log intensity, higher = more binding, comparable within an allelic series); with HOXB9 [2], 12.2 upbm affinity estimate (log intensity, higher = more binding, comparable within an allelic series); with HOXC9 [15], 12.9 upbm affinity estimate (log intensity, higher = more binding, comparable within an allelic series); with HOXD13 [10], 10.6 upbm affinity estimate (log intensity, higher = more binding, comparable within an allelic series). Moreover, the binding signal is 12.9 upbm affinity estimate (log intensity, higher = more binding, comparable within an allelic series) in the experiment with HOXC9 [16]; 11.8 upbm affinity estimate (log intensity, higher = more binding, comparable within an allelic series) with HOXD13 [11]; 12.2 upbm affinity estimate (log intensity, higher = more binding, comparable within an allelic series) with HOXC10 [12]; 11.5 upbm affinity estimate (log intensity, higher = more binding, comparable within an allelic series) in the experiment with HOXD13 [13]; 12 upbm affinity estimate (log intensity, higher = more binding, comparable within an allelic series) in the experiment with HOXB9 [6]; 10.9 upbm affinity estimate (log intensity, higher = more binding, comparable within an allelic series) with HOXC9 [17].
Consider GATAATGA, for which the binding signal with PAX4 [19] is 11.2 upbm affinity estimate (log intensity, higher = more binding, comparable within an allelic series); with PAX4 [20], 10.3 upbm affinity estimate (log intensity, higher = more binding, comparable within an allelic series).
